According to PubChem BioAssay (EPA / NIEHS):
Calls of active or inactive are those of the source. How the source made its calls: active means hit-call score of the fitted dose curve at least 0.9, where 1 is the maximum; inactive means score below 0.9.

How the values were obtained:
Conditions in all cases: mRNA level, 48 h; actives raise or lower the signal
[1] = read-out: growth arrest and DNA damage 45 (GADD45B), GADD45B (gene 4616); assay: LTEA_HepaRG_GADD45B: Life Technologies and Expression Analysis (LTEA) Assay for growth arrest and DNA damage 45 (GADD45B) using HepaRG (AID 2283461)
Method in brief: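 Transcript level quantified by Fluidigm TaqMan qRT-PCR with three housekeeping genes for normalization, analyzed for up- or down-regulation against 0.5% DMSO. HepaRG cultures dosed 48 h at eight half-log concentrations up to 100 uM, duplicates.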

[2] = read-out: ABC Transporter (ABCC3), ABCC3 (gene 8714); assay: LTEA_HepaRG_ABCC3: Life Technologies and Expression Analysis (LTEA) Assay for ABC Transporter (ABCC3) using HepaRG (AID 2283462)
Method in brief: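 Transcript level by TaqMan qRT-PCR, normalised to three housekeeping genes, fitted in both directions relative to vehicle. Chemicals tested in duplicate at eight half-log concentrations up to 100 uM for 48 h on HepaRG cells (0.5% DMSO).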

[3] = read-out: ABC Transporter (ABCC2), ABCC2 (gene 1244); assay: LTEA_HepaRG_ABCC2: Life Technologies and Expression Analysis (LTEA) Assay for ABC Transporter (ABCC2) using HepaRG (AID 2283464)
Method in brief: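 Endpoint is ABCC2 transcript level from qRT-PCR, normalized to three housekeeping genes and fitted bidirectionally relative to DMSO. Human HepaRG cells received test chemical for 48 h at up to 100 uM (8 points, half-log steps, 0.5% DMSO), duplicate wells.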

[4] = read-out: Broad substrate specificity ATP-binding cassette transporter ABCG2 (Homo sapiens) (UniProt Q9UNQ0); assay: LTEA_HepaRG_ABCG2: Life Technologies and Expression Analysis (LTEA) Assay for ABC Transporter (ABCG2) using HepaRG (AID 2283465)
Method in brief: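 Differentiated HepaRG cells were exposed for 48 h in serum-free induction medium to 8 half-log concentrations, top 100 uM, in 0.5% DMSO. ABCG2 mRNA was measured by qRT-PCR, normalized to ACTB, GAPDH and POLR2A, with bidirectional fitting versus DMSO.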

[5] = read-out: ATP-citrate lyase (ACLY), ACLY (gene 47); assay: LTEA_HepaRG_ACLY: Life Technologies and Expression Analysis (LTEA) Assay for ATP-citrate lyase (ACLY) using HepaRG (AID 2283466)
Method in brief: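 Differentiated HepaRG cells exposed 48 h in serum-free induction medium to eight half-log concentrations up to 100 uM in 0.5% DMSO, duplicates. Transcript measured by Fluidigm TaqMan qRT-PCR, normalized to ACTB, GAPDH, POLR2A; bidirectional fit versus DMSO.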

[6] = read-out: Peroxisomal acyl-coenzyme A oxidase 1 (ACOX1) gene, ACOX1 (gene 51); assay: LTEA_HepaRG_ACOX1: Life Technologies and Expression Analysis (LTEA) Assay for Peroxisomal acyl-coenzyme A oxidase 1 (ACOX1) gene using HepaRG (AID 2283467)
Method in brief: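 HepaRG cells, plated 48 h then switched to serum-free induction medium, were exposed in duplicate for 48 h to 8-point half-log concentrations up to 100 uM in 0.5% DMSO. ACOX1 mRNA was measured by qRT-PCR, normalized to ACTB/GAPDH/POLR2A, and fitted bidirectionally versus DMSO.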

[7] = read-out: Alkaline Phosphatase, Placental (ALPP) gene, ALPP (gene 250); assay: LTEA_HepaRG_ALPP: Life Technologies and Expression Analysis (LTEA) Assay for Alkaline Phosphatase, Placental (ALPP) gene using HepaRG (AID 2283468)
Method in brief: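 ALPP transcript level, measured by qRT-PCR and normalized to three housekeeping genes (ACTB, GAPDH, POLR2A), after 48 h dosing of differentiated HepaRG in serum-free induction medium. Top concentration 100 uM with half-log dilutions (8 points, 0.5% DMSO, duplicates); bidirectional fitting relative to DMSO.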

[8] = read-out: Bcl-2 (BAD) gene, BAD (gene 572); assay: LTEA_HepaRG_BAD: Life Technologies and Expression Analysis (LTEA) Assay for Bcl-2 (BAD) gene using HepaRG (AID 2283469)
Method in brief: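 Differentiated HepaRG cells were exposed in duplicate in 0.5% DMSO for 48 h to eight-point half-log concentrations up to 100 uM. BAD mRNA was measured by Fluidigm TaqMan qRT-PCR, normalized to ACTB, GAPDH and POLR2A, and fitted bidirectionally against DMSO.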

[9] = read-out: Bcl-2 (BAX) gene, BAX (gene 581); assay: LTEA_HepaRG_BAX: Life Technologies and Expression Analysis (LTEA) Assay for Bcl-2 (BAX) gene using HepaRG (AID 2283470)
Method in brief: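 Differentiated HepaRG cells exposed 48 h in serum-free induction medium, eight half-log concentrations from 100 uM, in duplicate, 0.5% DMSO vehicle. BAX mRNA by TaqMan qRT-PCR, normalised to ACTB, GAPDH and POLR2A.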

[10] = read-out: adenosine kinase (ADK) gene, ADK (gene 132); assay: LTEA_HepaRG_ADK: Life Technologies and Expression Analysis (LTEA) Assay for adenosine kinase (ADK) gene using HepaRG (AID 2283471)
Method in brief: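 Differentiated HepaRG cells dosed 48 h in serum-free induction medium, 0.5% DMSO vehicle, eight half-log concentrations from 100 uM, in duplicate. ADK mRNA by TaqMan qRT-PCR normalised to ACTB, GAPDH, POLR2A; bidirectional fit versus DMSO.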

[11] = read-out: Alpha-fetoprotein (AFP) gene, AFP (gene 174); assay: LTEA_HepaRG_AFP: Life Technologies and Expression Analysis (LTEA) Assay for Alpha-fetoprotein (AFP) gene using HepaRG (AID 2283472)
Method in brief: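 Differentiated human HepaRG cells exposed 48 h in serum-free induction medium, 8-point half-log series from 100 uM in 0.5% DMSO, duplicate. AFP mRNA by qRT-PCR, normalized to ACTB, GAPDH, POLR2A; bidirectional fit vs DMSO.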

[12] = read-out: BCL2L11 (gene 10018); assay: LTEA_HepaRG_BCL2L11: Life Technologies and Expression Analysis (LTEA) Assay for Bcl-2 (BCL2L11) gene using HepaRG (AID 2283473)
Method in brief: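 BCL2L11 transcript levels are measured by Fluidigm qRT-PCR, normalized to three housekeeping genes. HepaRG cultures were plated 48 h, then treated 48 h with test chemical (top 100 uM, half-log, 0.5% DMSO vehicle); curves were fitted bidirectionally against DMSO.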

[13] = read-out: Apolipoprotein A-V (APOA5) gene, APOA5 (gene 116519); assay: LTEA_HepaRG_APOA5: Life Technologies and Expression Analysis (LTEA) Assay for Apolipoprotein A-V (APOA5) gene using HepaRG (AID 2283474)
Method in brief: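 APOA5 transcript levels were quantified by qRT-PCR, normalized to three housekeeping genes, after 48 h chemical treatment of HepaRG cells (8 points, 100 uM maximum, half-log steps, 0.5% DMSO). Curves fitted in both directions against vehicle.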

[14] = read-out: Apoptosis regulator Bcl-2 (Homo sapiens) (UniProt P10415); assay: LTEA_HepaRG_BCL2: Life Technologies and Expression Analysis (LTEA) Assay for Bcl-2 gene using HepaRG (AID 2283475)
Method in brief: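 Differentiated human HepaRG cells in serum-free induction medium exposed 48 h, in duplicate, to 8-point half-log series from 100 uM in 0.5% DMSO. BCL2 mRNA by qRT-PCR (TaqMan/Fluidigm), normalized to ACTB, GAPDH, POLR2A; bidirectional fit against DMSO.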

[15] = read-out: Bcl-2 (BID) gene, BID (gene 637); assay: LTEA_HepaRG_BID: Life Technologies and Expression Analysis (LTEA) Assay for Bcl-2 (BID) gene using HepaRG (AID 2283476)
Method in brief: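 Gene expression by qRT-PCR in HepaRG cells after 48 h exposure, duplicate wells, eight half-log concentrations topping at 100 uM in 0.5% DMSO. Normalized to ACTB, GAPDH, POLR2A; bidirectional fitting relative to DMSO.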

[16] = read-out: Caspase-3 (Homo sapiens) (UniProt P42574); assay: LTEA_HepaRG_CASP3: Life Technologies and Expression Analysis (LTEA) Assay for cysteine-aspartic acid protease (CASP3) using HepaRG (AID 2283477)
Method in brief: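 Expression of CASP3 was quantified by TaqMan qRT-PCR against three housekeeping genes (ACTB, GAPDH, POLR2A), bidirectionally versus 0.5% DMSO. HepaRG cultures received compounds in duplicate, top 100 uM with half-log steps, for 48 h in serum-free induction medium.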

[17] = read-out: Cytochrome P450 (CYP24A1), CYP24A1 (gene 1591); assay: LTEA_HepaRG_CYP24A1: Life Technologies and Expression Analysis (LTEA) Assay for Cytochrome P450 (CYP24A1) using HepaRG (AID 2283478)
Method in brief: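 mRNA of CYP24A1 quantified by TaqMan qRT-PCR (ACTB/GAPDH/POLR2A normalization) after 48 h chemical exposure of HepaRG cells, top concentration 100 uM, half-log steps, 0.5% DMSO vehicle, duplicates. Curves fitted bidirectionally against DMSO baseline.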

[18] = read-out: Cytochrome P450 (CYP1A2), CYP1A2 (gene 1544); assay: LTEA_HepaRG_CYP1A2: Life Technologies and Expression Analysis (LTEA) Assay for Cytochrome P450 (CYP1A2) using HepaRG (AID 2283479)
Method in brief: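 CYP1A2 transcript measured by TaqMan qRT-PCR against three housekeeping genes after 48-hour chemical exposure of HepaRG cells. Eight-point half-log series topping at 100 uM in 0.5% DMSO, duplicates; gain or loss fitted relative to vehicle.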

[19] = read-out: cysteine-aspartic acid protease (CASP8), CASP8 (gene 841); assay: LTEA_HepaRG_CASP8: Life Technologies and Expression Analysis (LTEA) Assay for cysteine-aspartic acid protease (CASP8) using HepaRG (AID 2283480)
Method in brief: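 Differentiated HepaRG cells in serum-free induction medium, 48 h exposure, eight-point half-log series from 100 uM in 0.5% DMSO, duplicates. CASP8 mRNA by qRT-PCR, normalized to ACTB, GAPDH, POLR2A; bidirectional fit versus DMSO.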

Measured: AC50

Chain of Broad substrate specificity ATP-binding cassette transporter ABCG2 (Homo sapiens) (Q9UNQ0 whole entry, looked up): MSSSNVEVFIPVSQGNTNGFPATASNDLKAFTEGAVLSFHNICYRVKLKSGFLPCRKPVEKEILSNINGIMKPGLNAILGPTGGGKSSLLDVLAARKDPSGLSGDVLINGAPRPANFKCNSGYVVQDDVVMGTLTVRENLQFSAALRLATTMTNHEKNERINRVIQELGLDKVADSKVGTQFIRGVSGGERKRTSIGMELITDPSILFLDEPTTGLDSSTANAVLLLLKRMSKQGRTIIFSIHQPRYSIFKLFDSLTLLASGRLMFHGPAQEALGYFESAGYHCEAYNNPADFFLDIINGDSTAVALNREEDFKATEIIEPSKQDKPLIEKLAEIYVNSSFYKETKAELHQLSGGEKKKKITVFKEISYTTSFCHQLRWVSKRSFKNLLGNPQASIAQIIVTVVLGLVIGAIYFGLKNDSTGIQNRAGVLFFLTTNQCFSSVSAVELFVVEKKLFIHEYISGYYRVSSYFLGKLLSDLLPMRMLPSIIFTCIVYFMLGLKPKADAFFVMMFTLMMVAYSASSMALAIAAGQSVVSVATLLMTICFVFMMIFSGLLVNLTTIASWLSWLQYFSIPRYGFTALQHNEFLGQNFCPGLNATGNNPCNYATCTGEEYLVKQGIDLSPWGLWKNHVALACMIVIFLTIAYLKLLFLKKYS
Chain of Apoptosis regulator Bcl-2 (Homo sapiens) (P10415 whole entry, looked up): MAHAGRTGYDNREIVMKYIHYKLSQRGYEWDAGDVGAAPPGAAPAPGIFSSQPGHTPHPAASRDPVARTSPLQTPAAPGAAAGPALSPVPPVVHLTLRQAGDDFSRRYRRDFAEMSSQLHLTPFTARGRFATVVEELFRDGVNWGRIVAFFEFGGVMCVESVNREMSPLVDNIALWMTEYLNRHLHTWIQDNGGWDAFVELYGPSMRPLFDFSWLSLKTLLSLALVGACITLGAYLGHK
Chain of Caspase-3 (Homo sapiens) (P42574 whole entry, looked up): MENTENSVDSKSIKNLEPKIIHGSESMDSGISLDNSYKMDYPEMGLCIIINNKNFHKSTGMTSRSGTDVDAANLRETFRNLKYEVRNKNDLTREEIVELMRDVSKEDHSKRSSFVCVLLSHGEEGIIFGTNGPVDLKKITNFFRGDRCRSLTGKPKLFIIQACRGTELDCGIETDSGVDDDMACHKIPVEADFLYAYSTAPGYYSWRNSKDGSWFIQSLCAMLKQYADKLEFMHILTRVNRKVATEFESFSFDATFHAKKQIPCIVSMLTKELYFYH

Cc1ccc(S(=O)(=O)O)cc1C
inactive: [1] | [2] | [3] | [4] | [5] | [6] | [7] | [8] | [9] | [10] | [11] | [12] | [13] | [14] | [15] | [16] | [17] | [18] | [19]

CCCCCCCCO
inactive: [1] | [2] | [3] | [4] | [5] | [6] | [7] | [8] | [9] | [10] | [11] | [12] | [13] | [14] | [15] | [16] | [17] | [18]

C[C@](N)(Cc1ccc(O)c(O)c1)C(=O)O
inactive: [1] | [2] | [3] | [4] | [5] | [6] | [7] | [8] | [9] | [10] | [11] | [12] | [13] | [14] | [15] | [16] | [17] | [18] | [19]

Cn1c(=O)cc(Oc2ccc(F)cc2F)c2cnc(NCC(C)(C)O)nc21
inactive: [1] | [2] | [3] | [4] | [5] | [6] | [8] | [9] | [10] | [11] | [12] | [13] | [14] | [15] | [16] | [17]
active: [7] 20.7 µM | [18] 16 µM

Cn1cnc([N+](=O)[O-])c1Sc1ncnc2nc[nH]c12
inactive: [1] | [2] | [3] | [4] | [5] | [6] | [7] | [8] | [10] | [14] | [15] | [16] | [17]
active: [9] 8.77 µM | [11] 5.38 µM | [12] 7.34 µM | [13] 15.8 µM | [18] 0.9 µM

COc1ccc(-n2nc(C(F)F)cc2-c2ccc(S(C)=O)cc2)cc1 (stereo unspecified)
inactive: [1] | [2] | [4] | [5] | [6] | [7] | [8] | [9] | [10] | [11] | [12] | [13] | [14] | [15] | [16] | [17]
active: [3] 30.9 µM | [18] 50 µM

CC(=O)c1ccc2c(c1)[C@H](NC(=O)c1ccc(F)cc1)[C@@H](O)C(C)(C)O2
inactive: [1] | [2] | [4] | [5] | [6] | [7] | [8] | [9] | [10] | [11] | [12] | [13] | [14] | [15] | [16] | [17] | [18]
active: [3] 9.67 µM

CCCCC(CC)COC(=O)CCCCCCCCC(=O)OCC(CC)CCCC (stereo unspecified)
inactive: [1] | [2] | [3] | [4] | [5] | [6] | [7] | [8] | [9] | [10] | [11] | [12] | [13] | [14] | [15] | [16] | [17] | [18] | [19]

O=C(CCCCCCCCc1cccnc1)N1CCC(C=C(c2ccccc2)c2ccccc2)CC1
active: [1] 84.6 µM | [4] 13.2 µM | [6] 50 µM | [7] 13.7 µM | [9] 30.9 µM | [11] 24.3 µM | [12] 27.3 µM | [13] 29.6 µM | [14] 16.6 µM | [16] 61.9 µM | [18] 17 µM
inactive: [2] | [3] | [5] | [8] | [10] | [15] | [17] | [19]
